In the supplement of paper PMC11732987, “Enantioselective OTUD7B fragment discovery through chemoproteomics screening and high-throughput optimisation” (Communications Chemistry, 2025):

How the values were obtained:
Assay in all cases: log2 ratio of Biotin-Ahx-Ub-VS probe labelling (fragment/DMSO); higher = less target engagement (more negative = stronger competition), active = hit call of the paper (q ≤ 0.05, log2 ratio ≤ -1)
Details in all cases: compound concentration: 200 uM; treatment time: 3 h
[1] = molecular target: T1, OTUD6B (UniProt Q8N6M0)
T1 sequence (whole entry): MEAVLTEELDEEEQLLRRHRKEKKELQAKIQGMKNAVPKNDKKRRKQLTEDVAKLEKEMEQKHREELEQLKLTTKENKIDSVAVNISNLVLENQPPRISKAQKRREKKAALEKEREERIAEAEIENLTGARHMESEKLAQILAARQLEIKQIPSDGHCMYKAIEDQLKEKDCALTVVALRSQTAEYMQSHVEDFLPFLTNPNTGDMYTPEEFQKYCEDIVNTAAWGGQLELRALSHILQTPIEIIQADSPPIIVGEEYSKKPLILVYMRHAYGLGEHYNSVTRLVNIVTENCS
Summary of the method: (§1)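 Labelling with Biotin-Ahx-Ub-VS (0.5 µM final, 1 h) followed a 3 h triplicate treatment of HEK293T lysate (495 µg per sample, Tris/CHAPS/IGEPAL buffer with protease inhibitors) with fragment at 200 µM or vehicle. Labelled DUBs were NeutrAvidin-enriched, digested with LysC and trypsin, and run by diaPASEF LC-MS/MS. The values, average log2 fragment/vehicle ratios by unpaired t-test, come from global-median-normalised Spectronaut label-free quantities. Proteins with ≥2 unique peptides were used.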

[2] = molecular target: T2, OTUD7B (UniProt Q6GQQ9)
T2 sequence (whole entry): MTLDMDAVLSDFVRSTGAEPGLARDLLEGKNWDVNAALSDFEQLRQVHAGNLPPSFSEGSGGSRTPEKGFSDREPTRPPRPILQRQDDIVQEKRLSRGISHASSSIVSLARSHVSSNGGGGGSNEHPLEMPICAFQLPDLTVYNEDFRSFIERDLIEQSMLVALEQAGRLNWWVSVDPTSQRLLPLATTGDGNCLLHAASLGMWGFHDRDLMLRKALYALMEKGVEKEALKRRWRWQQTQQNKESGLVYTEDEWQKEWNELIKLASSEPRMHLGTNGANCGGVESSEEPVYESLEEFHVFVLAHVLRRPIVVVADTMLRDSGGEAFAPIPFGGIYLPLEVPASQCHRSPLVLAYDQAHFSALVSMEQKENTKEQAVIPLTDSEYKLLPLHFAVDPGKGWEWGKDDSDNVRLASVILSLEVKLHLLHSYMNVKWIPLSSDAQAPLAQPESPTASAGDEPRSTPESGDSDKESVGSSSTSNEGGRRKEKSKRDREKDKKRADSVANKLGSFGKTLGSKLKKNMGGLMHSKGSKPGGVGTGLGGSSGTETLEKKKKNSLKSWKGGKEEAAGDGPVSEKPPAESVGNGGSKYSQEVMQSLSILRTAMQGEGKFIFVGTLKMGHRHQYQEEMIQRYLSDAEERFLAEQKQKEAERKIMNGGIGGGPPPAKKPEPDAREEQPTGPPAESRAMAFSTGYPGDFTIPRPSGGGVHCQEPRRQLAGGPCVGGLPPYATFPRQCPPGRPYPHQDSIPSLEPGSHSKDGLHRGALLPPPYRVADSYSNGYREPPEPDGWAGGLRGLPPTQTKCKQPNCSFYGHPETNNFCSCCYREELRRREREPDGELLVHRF
Summary of the method: as §1

[3] = molecular target: PRPF8 (UniProt Q6P2Q9)
Summary of the method: as §1

[4] = molecular target: T3, PSMD7 (UniProt P51665)
T3 sequence (whole entry): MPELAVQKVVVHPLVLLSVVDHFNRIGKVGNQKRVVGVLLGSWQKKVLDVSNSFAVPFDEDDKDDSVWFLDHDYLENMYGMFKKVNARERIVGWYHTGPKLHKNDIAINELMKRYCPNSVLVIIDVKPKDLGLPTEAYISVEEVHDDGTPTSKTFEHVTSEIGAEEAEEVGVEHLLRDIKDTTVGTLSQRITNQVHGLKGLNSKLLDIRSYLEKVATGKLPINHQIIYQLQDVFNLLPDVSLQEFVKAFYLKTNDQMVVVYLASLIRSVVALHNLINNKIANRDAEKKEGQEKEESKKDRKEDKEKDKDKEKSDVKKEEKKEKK
Summary of the method: as §1

[5] = molecular target: UCHL1 (UniProt P09936)
UCHL1, sequence (P09936 whole entry, looked up): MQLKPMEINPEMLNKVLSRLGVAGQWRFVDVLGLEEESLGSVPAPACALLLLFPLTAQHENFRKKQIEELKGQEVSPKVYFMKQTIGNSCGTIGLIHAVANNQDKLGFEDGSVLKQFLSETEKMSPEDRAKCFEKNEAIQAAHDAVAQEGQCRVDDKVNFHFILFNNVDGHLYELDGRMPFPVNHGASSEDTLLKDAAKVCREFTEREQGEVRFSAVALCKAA
Summary of the method: as §1

[6] = molecular target: T4, UCHL3 (UniProt P15374)
T4 sequence (whole entry): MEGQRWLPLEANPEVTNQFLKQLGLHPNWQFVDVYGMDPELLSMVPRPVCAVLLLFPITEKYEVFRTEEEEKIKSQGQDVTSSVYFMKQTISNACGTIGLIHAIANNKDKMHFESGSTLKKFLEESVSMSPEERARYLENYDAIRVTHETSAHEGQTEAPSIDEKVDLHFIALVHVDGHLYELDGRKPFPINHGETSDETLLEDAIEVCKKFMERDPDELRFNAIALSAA
Summary of the method: as §1

[7] = molecular target: T5, UCHL5 (UniProt Q9Y5K5)
T5 sequence (whole entry): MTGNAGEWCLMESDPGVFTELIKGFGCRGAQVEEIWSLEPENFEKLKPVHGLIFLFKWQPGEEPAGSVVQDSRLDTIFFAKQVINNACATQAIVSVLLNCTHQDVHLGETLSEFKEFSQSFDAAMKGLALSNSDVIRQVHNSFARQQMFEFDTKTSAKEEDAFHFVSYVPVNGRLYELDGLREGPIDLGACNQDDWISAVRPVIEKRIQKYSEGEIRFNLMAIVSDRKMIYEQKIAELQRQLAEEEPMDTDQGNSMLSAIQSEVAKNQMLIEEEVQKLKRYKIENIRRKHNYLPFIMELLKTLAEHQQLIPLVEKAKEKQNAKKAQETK
Summary of the method: as §1

[8] = molecular target: USP10 (UniProt Q14694)
USP10, sequence (Q14694 whole entry): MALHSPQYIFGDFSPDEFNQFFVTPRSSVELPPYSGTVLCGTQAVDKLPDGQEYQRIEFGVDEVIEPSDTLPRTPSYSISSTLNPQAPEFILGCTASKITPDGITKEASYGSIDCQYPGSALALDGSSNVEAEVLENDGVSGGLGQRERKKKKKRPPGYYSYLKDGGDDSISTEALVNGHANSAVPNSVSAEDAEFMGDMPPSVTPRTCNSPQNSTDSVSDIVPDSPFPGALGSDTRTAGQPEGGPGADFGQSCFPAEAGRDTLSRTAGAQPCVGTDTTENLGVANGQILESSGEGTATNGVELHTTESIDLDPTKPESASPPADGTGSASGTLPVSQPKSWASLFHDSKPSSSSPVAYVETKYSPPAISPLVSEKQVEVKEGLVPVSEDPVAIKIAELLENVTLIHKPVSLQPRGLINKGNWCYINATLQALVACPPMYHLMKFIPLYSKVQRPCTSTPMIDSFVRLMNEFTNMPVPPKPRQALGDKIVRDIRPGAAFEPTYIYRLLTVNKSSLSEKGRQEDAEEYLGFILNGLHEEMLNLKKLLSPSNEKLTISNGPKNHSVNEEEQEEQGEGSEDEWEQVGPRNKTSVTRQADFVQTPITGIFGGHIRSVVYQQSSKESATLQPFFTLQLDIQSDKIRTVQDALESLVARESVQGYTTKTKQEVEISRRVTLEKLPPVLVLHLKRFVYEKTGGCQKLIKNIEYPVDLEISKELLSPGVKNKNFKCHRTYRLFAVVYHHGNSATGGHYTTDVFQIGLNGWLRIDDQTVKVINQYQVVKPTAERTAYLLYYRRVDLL
Summary of the method: as §1

[9] = molecular target: T6, USP15 (UniProt Q9Y4E8)
T6 sequence (whole entry): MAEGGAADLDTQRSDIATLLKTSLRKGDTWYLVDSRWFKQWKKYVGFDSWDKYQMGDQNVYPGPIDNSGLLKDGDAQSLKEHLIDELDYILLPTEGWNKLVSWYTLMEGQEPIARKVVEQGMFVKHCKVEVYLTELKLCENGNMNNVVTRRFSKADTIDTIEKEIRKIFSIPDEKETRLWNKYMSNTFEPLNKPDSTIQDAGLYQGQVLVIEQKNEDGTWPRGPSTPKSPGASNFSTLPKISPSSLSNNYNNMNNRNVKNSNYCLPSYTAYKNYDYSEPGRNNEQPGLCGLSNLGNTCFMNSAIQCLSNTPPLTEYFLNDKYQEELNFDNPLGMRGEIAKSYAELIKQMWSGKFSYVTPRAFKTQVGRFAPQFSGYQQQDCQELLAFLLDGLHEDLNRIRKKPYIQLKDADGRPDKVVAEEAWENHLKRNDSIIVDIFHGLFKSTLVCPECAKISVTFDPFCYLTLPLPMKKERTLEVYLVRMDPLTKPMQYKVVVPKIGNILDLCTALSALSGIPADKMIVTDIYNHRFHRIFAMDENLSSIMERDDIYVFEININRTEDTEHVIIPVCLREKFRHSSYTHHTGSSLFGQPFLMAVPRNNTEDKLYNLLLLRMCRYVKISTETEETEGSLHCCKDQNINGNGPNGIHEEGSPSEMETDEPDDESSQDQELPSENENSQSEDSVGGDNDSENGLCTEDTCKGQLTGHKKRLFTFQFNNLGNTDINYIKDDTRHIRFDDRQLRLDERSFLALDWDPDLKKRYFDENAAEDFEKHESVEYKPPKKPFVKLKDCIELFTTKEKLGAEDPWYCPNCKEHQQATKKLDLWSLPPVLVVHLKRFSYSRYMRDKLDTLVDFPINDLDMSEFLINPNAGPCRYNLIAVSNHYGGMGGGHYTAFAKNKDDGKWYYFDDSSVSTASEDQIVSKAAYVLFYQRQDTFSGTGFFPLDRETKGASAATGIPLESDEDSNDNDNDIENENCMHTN
Summary of the method: as §1

[10] = molecular target: USP16 (UniProt Q9Y5T5)
USP16, sequence (Q9Y5T5 whole entry, looked up): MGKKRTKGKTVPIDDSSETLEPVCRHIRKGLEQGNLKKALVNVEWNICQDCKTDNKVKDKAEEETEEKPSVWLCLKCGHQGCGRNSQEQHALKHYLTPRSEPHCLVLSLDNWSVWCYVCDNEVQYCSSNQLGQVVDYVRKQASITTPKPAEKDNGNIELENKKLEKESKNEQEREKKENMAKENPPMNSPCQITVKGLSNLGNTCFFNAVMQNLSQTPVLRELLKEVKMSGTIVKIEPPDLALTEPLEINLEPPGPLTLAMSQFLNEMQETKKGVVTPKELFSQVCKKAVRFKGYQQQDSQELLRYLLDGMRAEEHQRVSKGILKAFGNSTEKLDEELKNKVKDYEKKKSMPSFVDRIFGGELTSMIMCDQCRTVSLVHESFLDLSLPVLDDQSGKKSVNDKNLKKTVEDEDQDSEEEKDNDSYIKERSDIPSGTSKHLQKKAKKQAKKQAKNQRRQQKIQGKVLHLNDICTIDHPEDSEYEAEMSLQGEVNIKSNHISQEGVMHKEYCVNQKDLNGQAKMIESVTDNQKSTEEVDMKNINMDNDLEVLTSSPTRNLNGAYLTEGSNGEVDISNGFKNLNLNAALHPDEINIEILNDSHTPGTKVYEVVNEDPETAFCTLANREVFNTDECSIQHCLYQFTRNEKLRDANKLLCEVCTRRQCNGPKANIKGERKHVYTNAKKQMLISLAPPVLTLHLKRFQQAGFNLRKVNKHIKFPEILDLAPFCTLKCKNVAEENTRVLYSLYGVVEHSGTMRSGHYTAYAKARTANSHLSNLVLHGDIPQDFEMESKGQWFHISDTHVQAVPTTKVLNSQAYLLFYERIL
Summary of the method: as §1

Measured: log2 ratio of Biotin-Ahx-Ub-VS probe labelling

Cl.O=C(CCl)NCCc1ncc(F)cc1F
inactive: [1] -0.346 | [2] -0.663 | [3] -0.0362 | [4] -0.45 | [6] 0.191 | [7] -0.376 | [8] -0.075 | [9] -0.3 | [10] -0.0122
active: [5] -1.7
